FLuc modulator: inhibits or activates purified firefly luciferase, miR-21 counter-screen; P08659; purified FLuc, Km substrates, luminescence inhibition; Potency, µM (titrated, usually from 57.5 µM), most hits filed as inhibitors; hit rate 6.9% among 360,000; note: nearly all actives have a fitted effect of over 55% in size
Target sequence (P08659 whole entry, looked up): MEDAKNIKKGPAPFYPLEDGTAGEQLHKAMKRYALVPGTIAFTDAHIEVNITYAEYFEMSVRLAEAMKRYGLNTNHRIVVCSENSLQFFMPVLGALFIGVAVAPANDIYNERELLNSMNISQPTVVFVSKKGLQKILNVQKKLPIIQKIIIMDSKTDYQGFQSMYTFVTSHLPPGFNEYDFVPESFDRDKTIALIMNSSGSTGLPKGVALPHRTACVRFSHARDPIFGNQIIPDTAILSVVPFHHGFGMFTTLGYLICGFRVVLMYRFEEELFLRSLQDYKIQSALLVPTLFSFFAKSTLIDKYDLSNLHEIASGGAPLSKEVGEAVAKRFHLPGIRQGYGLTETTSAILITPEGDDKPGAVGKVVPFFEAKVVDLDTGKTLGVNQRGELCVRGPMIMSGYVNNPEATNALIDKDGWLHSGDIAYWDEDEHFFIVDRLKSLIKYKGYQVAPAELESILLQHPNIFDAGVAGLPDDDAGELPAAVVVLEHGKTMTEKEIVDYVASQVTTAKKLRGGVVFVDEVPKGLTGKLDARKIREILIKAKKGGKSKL
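Purified P. pyralis luciferase (10nM final) with 10uM D-luciferin and 10uM ATP (Km levels) in 50mM Tris acetate pH 7.5, 10mM Mg acetate, 0.01% Tween-20, 0.05% BSA; qHTS 6-point titration, ~60 µM downward; luminescence read.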
p53 reactivator: mutant p53 re-activation in reporter cells | H1299 p53-A138V BP100-luciferase reporter, luminescence, 24 h | Potency, µM (doses to about 92.2 µM), most hits filed as activators | hit rate 0.063% among 320,000; note: nearly all actives have a fitted effect of over 45% in size
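p53-null H1299 cells stably carrying temperature-sensitive p53-A138V and a BP100-luciferase reporter were pinned with compounds (4-point, 1:5 series) and held 24 hrs at 37 deg C. Luminescence was read 10 min after detection reagent.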
NPC1 prom act: activates the NPC1 promoter | Huh7 NPC1 promoter luciferase reporter, 24 h | Potency, µM (titrated, usually from 9.22 µM), usual class: activators | hit rate 2.4% among 320,000 | AID 485313; note: nearly all actives have a fitted effect of over 60% in size
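NPC1 promoter–luciferase Huh7 cells; 24 h compound; luminescence.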
ELG1 genotox: induces genotoxicity in HEK293T cells with luciferase-tagged ELG1; HEK293T ELG1-luciferase reporter, luminescence, 16 h; Potency, µM (titrated, usually from 46 µM), most hits filed as activators; hit rate 1.3% among 330,000; note: nearly all actives have a fitted effect of over 60% in size
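ELG1-luciferase HEK293T cells, 2,000/well; compound pinned in; 16 hr, 37 °C, 5% CO2; ONE-Glo, 30 min RT; luminescence on CCD imager.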
SMN2 splice up: enhancers of SMN2 splice variant expression; HEK293 SMN2-luciferase splicing reporter, luminescence, 30-36 h; Potency, µM (doses to about 46.1 µM), hits mostly activators; hit rate 2.8% among 210,000; AID 1458; note: nearly all actives have a fitted effect of over 55% in size
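HEK293 cells carry an SMN2 minigene-luciferase reporter in which exon 7 inclusion puts luciferase in frame. Cells were seeded at 2000 cells/well, attached for 10-12 hours, then exposed to compounds for 30-36 hours at 37C before ONE-Glo luminescence.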
Rab9 prom act: activates the Rab9 promoter | Huh7 Rab9 promoter-luciferase reporter, luminescence, 24 h | Potency, µM (titrated, usually from 9.22 µM), most hits filed as activators | hit rate 2.8% among 320,000 | AID 485297; note: nearly all actives have a fitted effect of over 60% in size
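Using Huh7 cells stably transfected with Rab9 promoter–luciferase, compounds were incubated 24 h at 37 °C, 5% CO2; luciferase luminescence was read 10 min after reagent addition.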
A number is an active result; – = inactive; ? = inconclusive; · = no result shown. Hits are enriched below; roughly 7.4% of the tested compounds scored in any of these assays. Calls come from the whole dose curve; as a rule, active = well fitted curve in the direction sought with a large enough effect; inconclusive = small, poorly fitted or top-dose-only effect, or another doubt; inactive = no such curve, though single readings can be large; an effect the other way counts as inactive or inconclusive.

SMILES	FLuc modulator	p53 reactivator	NPC1 prom act	ELG1 genotox	SMN2 splice up	Rab9 prom act
Cn1cc(CNC(=O)c2ccc3nc(Cc4ccccc4F)oc3c2)cn1	23.9µM	–	2.82µM	?	·	?
Nn1cnnc1SCC(=O)Nc1ccc(C2CCCCC2)cc1	5.36µM	–	3.55µM	?	?	?
O=C(OCC#CCSc1nnc(-c2ccccc2)o1)c1cc2ccccc2o1	–	–	–	–	–	–
CC1CCc2nc3ccccc3c(C(=O)OCC(=O)N3CCc4ccccc43)c2C1 (centres undefined)	4.8µM	–	–	–	–	–
CN1CCN(C(CNC(=O)C(=O)Nc2ccc(Cl)cc2)c2cccnc2)CC1 (centres undefined)	–	·	·	·	·	·
CCc1nnc(NC(=O)CSc2nc3c([nH]c4ccccc43)c(=O)n2-c2ccc(OC)cc2)s1	–	·	·	·	·	·
O=C(COC(=O)/C=C/c1ccccc1[N+](=O)[O-])Nc1ccc(OCc2ccccc2)cc1	–	?	?	?	13µM	?
O=C1COc2ccc(OCc3ccc(F)cc3)cc21	4.3µM	–	1.4µM	?	11µM	1.1µM
COc1cc(NC(=O)CSc2nc(-c3ccc(C(C)C)cc3)no2)cc(OC)c1	2.7µM	·	·	·	·	·
COc1ccc(C(=O)Nc2ccccc2C(=O)N/N=C/c2ccccn2)cc1OC	0.849µM	?	–	20.6µM	·	–
CCCC(=O)Nc1cccc(-c2nc3cc(C)c(C)cc3o2)c1C	0.269µM	·	·	·	?	·
CCOc1ccc(S(=O)(=O)NCCC(=O)NC2CCC(C)CC2)cc1 (centres undefined)	·	–	·	–	·	·
COC(=O)c1ccc(COc2ccc(NC(C)=O)cc2)o1	–	–	–	–	·	–
C/C(=N/NC(=O)c1ccccc1)C(=O)O	3.4µM	–	3.5µM	?	·	3.5µM
c1ccc(Cn2c(SCc3nc4ccccc4s3)nnc2-c2ccco2)cc1	–	–	–	–	–	–
COc1ccc(/C=C/C(=O)Oc2cccc(/C=N/NC(=O)c3cccc(F)c3)c2)cc1	2.4µM	–	3.5µM	?	11µM	2.8µM
Cn1cccc1/C=N/n1c(-c2ccccc2)n[nH]c1=S	–	–	–	–	–	–
Cc1ccc(C(=O)Nc2sc3c(c2C#N)CCCCC3)cc1C	?	?	2.2µM	?	?	3.2µM
O=C(O)c1ccc(-c2nc3ccccc3[nH]2)cc1	15µM	–	–	–	–	–
O=C(Nc1cccnc1)c1cnn2c1NC(=C1CC1)C=C2C(F)F	–	·	·	·	·	·
COc1ccc(-c2nc(Cn3c(SCc4ccc(F)cc4)nc4ccncc43)c(C)o2)cc1OC	13.5µM	–	–	–	–	–
Cc1csc(NC(=O)CSc2nnc(C)s2)n1	–	–	–	–	–	–
CC1=C(C(=O)Nc2cccc(Cl)c2C)C2(CCCCCC2)OC1=O	–	·	·	·	·	·
Cc1cccc(N2CCN(C(=O)CCC(=O)NNc3nc4ccccc4c4nc(C)nn34)CC2C)c1 (centres undefined)	–	·	·	·	–	·
Cc1cccc(NS(=O)(=O)c2ccc(Cl)c(C(=O)Nc3ccccc3C)c2)c1	?	·	·	·	–	·
SMILES	FLuc modulator	p53 reactivator	NPC1 prom act	ELG1 genotox	SMN2 splice up	Rab9 prom act
COc1cc2cc(C#N)c(SCC(=O)N3CCOCC3)nc2cc1OC	–	–	–	–	13µM	–
Cc1c(C(=O)NC2CCCCC2)sc2nc3ccc(N)cc3n12	·	·	·	·	–	·
COC(=O)C(C)NC(=O)C1CCCN1C(=O)CNC(=O)OCc1ccccc1 (centres undefined)	–	–	–	–	·	–
S=c1nc(NCc2ccc3c(c2)OCO3)c2ccccc2[nH]1	–	–	–	–	·	–
Cc1ccc2nc(-c3ccccn3)cc(C(=O)N3CCN(c4ncccn4)CC3)c2c1	19µM	–	–	–	–	–
Cc1cc(=O)oc(C)c1C(=O)OCC(=O)c1ccc(Br)cc1	9.5µM	–	–	–	–	–
COc1ccc(-n2ncc3c(NCc4ccccn4)ncnc32)cc1	15.1µM	–	?	?	?	?
COc1ccc(-c2ccc(-c3noc(C)n3)c(OC)n2)cc1	?	–	?	?	–	?
O=c1c2c3c(sc2nc2sc(CN4CCOCC4)cn12)CCCC3	–	–	4.5µM	?	?	?
CCc1ccc(N2CC(C)Cn3c2nc2c3c(=O)[nH]c(=O)n2C)cc1 (centres undefined)	–	–	–	–	·	–
CCOC(=O)Cc1c(C)nc2c(-c3ccc(Cl)cc3)c(C(F)(F)F)nn2c1C	–	·	·	·	–	·
COc1ccc(NC(=O)/C=C/c2ccc(Cl)cc2)cc1	·	·	2.1µM	·	11µM	2.5µM
C/C(=N\NC(=O)c1c[nH]c2ccccc12)c1ccc2c(c1)OCO2	26.9µM	–	–	–	–	–
CCOC(=O)c1cc2c(nc1NC(=S)NCc1ccccc1)CCCC2	?	?	?	?	11.2µM	?
COc1cccc(Oc2nnnn2-c2ccccc2)c1	16.9µM	?	?	?	·	3.98µM
Cc1ccc(N2C(=O)CSC23C(=O)N(CC(=O)Nc2ccccc2F)c2ccccc23)cc1C (centres undefined)	–	·	·	·	·	·
